Measurements published in the supplement of paper PMC10127200.
Counter-ions that a name gives are not always drawn.

test system: A549; experiment: Euclidean distance of Cell Painting phenotypic profile (signed KS, 77 features) to DMSO centroid (dimensionless distance); 5 or 10 uM (library dependent); higher = stronger phenotypic change vs DMSO (phenoactivity); settings: 48 h
In short: (§1)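 Phenoactivity is defined as the Euclidean distance from a compound profile to the median vehicle profile. Each profile comprised 77 Harmony features, scored as signed Kolmogorov-Smirnov statistics versus same-plate vehicle wells, then plate-position corrected, correlation-weighted and replicate-averaged at the top dose. Five cancer lines and one healthy fibroblast line were exposed to library compounds for 48 h at 10 or 5 uM (0.1% DMSO final).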

Q: How did the Euclidean distance turn out when `CC(C)/N=c1\cc2n(-c3ccc(Cl)cc3)c3ccccc3nc-2cc1Nc1ccc(Cl)cc1` [Clofazimine] was run?
A: 1.1

Q: For `COc1ccc(CNC(=O)Nc2ncc([N+](=O)[O-])s2)cc1`, which Euclidean distance is on record?
A: 1.95

Q: For `NC(=O)N/N=C/c1ccc([N+](=O)[O-])o1` [Nitrofural], which Euclidean distance is on record?
A: 0.907

Q: For `CC(=O)NS(=O)(=O)c1ccc(N)cc1` [Sulfacetamide sodium salt hydrate], which Euclidean distance is on record?
A: 0.692

Q: How did the Euclidean distance turn out when `CC(=O)NS(=O)(=O)c1ccc(N)cc1` [Sulfacetamide] was run?
A: 0.619

Q: How did the Euclidean distance turn out when `CCC[C@@H]1C[C@@H](C(=O)N[C@@H]([C@H]2O[C@H](SC)[C@H](O)[C@@H](O)[C@H]2O)[C@H](C)Cl)N(C)C1` [Clindamycin HCl] was run?
A: 0.576

Q: Which Euclidean distance does the source give for `Cc1cc(NS(=O)(=O)c2ccc(N)cc2)nc(C)n1` [sulfaisodimidine] here?
A: 0.563

Q: How did the Euclidean distance turn out when `CO[C@H]1/C=C/O[C@@]2(C)Oc3c(C)c(O)c4c(c3C2=O)C2=NC3(CCN(CC(C)C)CC3)NC2=C(NC(=O)/C(C)=C\C=C\[C@H](C)[C@H](O)[C@@H](C)[C@@H](O)[C@@H](C)[C@H](OC(C)=O)[C@@H]1C)C4=O` [Rifabutin] was run?
A: 0.759

Q: With `NS(=O)(=O)c1cc(Cl)c(Cl)c(S(N)(=O)=O)c1` [Dichlorphenamide] as the compound, how does the Euclidean distance read?
A: 0.762

test system: DU145; experiment: as above; settings: 48 h
In short: as §1

Q: `O=C(O)c1ccccc1O` [Salicylic acid] was tested. Which Euclidean distance did it give?
A: 0.898

Q: For `CN1CCCN=C1/C=C/c1cccs1` [Pyrantel Pamoate], which Euclidean distance is on record?
A: 0.771

Q: With `CN[C@@H]1[C@@H](O[C@H]2O[C@H](CO)[C@@H](N)[C@H](O)[C@H]2O)OC2C[C@@H](N)[C@@H](O[C@H]3[C@H](O)[C@@H](O)[C@H](N)C[C@@H]3N)OC2[C@@H]1O` (some centres not stated) [Apramycin Sulfate] as the compound, how does the Euclidean distance read?
A: 0.965

Q: For `CCOC(=O)c1ccc(O)cc1` [Ethylparaben], which Euclidean distance is on record?
A: 0.901

Q: How did the Euclidean distance turn out when `CC(C)(C)c1[nH]cnc1/C=c1\[nH]c(=O)/c(=C/c2ccccc2)[nH]c1=O` [Plinabulin (NPI-2358)] was run?
A: 4.17

Q: With `C[C@H](NC(=O)CCC(F)(F)F)C(=O)N[C@@H]1C(=O)N(CCO)c2ncccc2-c2ccccc21` as the compound, how does the Euclidean distance read?
A: 1.3

Q: Which Euclidean distance does the source give for `CC1=C(/C=C/C(C)=C/C=C/C(C)=C/C(=O)Nc2ccc(O)cc2)C(C)(C)CCC1` [Fenretinide] here?
A: 1.92

Q: For `Cn1cnc2c(F)c(Nc3ccc(Br)cc3F)c(C(=O)NOCCO)cc21`, which Euclidean distance is on record?
A: 2.61

Q: For `OC(CCN1CCCC1)(c1ccccc1)C1CCCCC1` (configuration not stated) [Procyclidine HCl], which Euclidean distance is on record?
A: 0.562

Q: With `CCN(C(=O)c1c(O)c2c(Cl)cccc2n(C)c1=O)c1ccccc1` [Laquinimod] as the compound, how does the Euclidean distance read?
A: 0.863

Q: For `COc1ccc(CN2CCN(C(c3ccc(F)cc3)c3ccc(F)cc3)CC2)c(OC)c1OC` [Lomerizine 2HCl], which Euclidean distance is on record?
A: 1.02

Q: `O=c1cc(CO)occ1O` [Kojic acid] was tested. Which Euclidean distance did it give?
A: 0.837

Q: With `CC[C@@H](C)Nc1cc(C(=O)N[C@H]2C[C@H]3CC[C@@H](C2)N3c2ccc(C(=O)C3CC3)cn2)c(C)cc1C(N)=O` as the compound, how does the Euclidean distance read?
A: 3.17

Q: How did the Euclidean distance turn out when `CCC(C)n1ncn(-c2ccc(N3CCN(c4ccc(OCC5COC(Cn6cncn6)(c6ccc(Cl)cc6Cl)O5)cc4)CC3)cc2)c1=O` (configuration not stated) [Itraconazole] was run?
A: 1.52

Q: For `CC(O)Cn1cnc2c1c(=O)n(C)c(=O)n2C` (configuration not stated) [Proxyphylline], which Euclidean distance is on record?
A: 0.788

Q: `C=C1CC[C@H](O)C/C1=C/C=C1\CCC[C@]2(C)[C@@H]([C@H](C)CCCC(C)(C)O)CC[C@@H]12` [Calcifediol] was tested. Which Euclidean distance did it give?
A: 0.927

Q: `CC(C)C[C@H](NC(=O)CNC(=O)[C@H](Cc1ccc(O)cc1)NC(=O)[C@H](CO)NC(=O)[C@H](Cc1c[nH]c2ccccc12)NC(=O)[C@H](Cc1cnc[nH]1)NC(=O)[C@@H]1CCC(=O)N1)C(=O)N[C@@H](CCCNC(=N)N)C(=O)N1CCC[C@H]1C(=O)NCC(N)=O` [Gonadorelin Acetate] was tested. Which Euclidean distance did it give?
A: 0.611

Q: Which Euclidean distance does the source give for `COc1ccccc1N1CCN(CC(O)COc2cccc3ccccc23)CC1` (configuration not stated) [Naftopidil] here?
A: 0.795

Q: `C=C1C(=O)O[C@H]2[C@H]1CC/C(C)=C/CC[C@@]1(C)O[C@@H]21` [(-)-Parthenolide] was tested. Which Euclidean distance did it give?
A: 3.27

Q: `OCCN1C[C@H](O)[C@@H](O)[C@H](O)[C@H]1CO` [Miglitol] was tested. Which Euclidean distance did it give?
A: 1.16

Q: `COc1ccc2cc([C@H](C)C(=O)O)ccc2c1` [Naproxen Sodium] was tested. Which Euclidean distance did it give?
A: 0.948

Q: With `CCCCCCOC(=O)NC(=N)c1ccc(NCc2nc3cc(C(=O)N(CCC(=O)OCC)c4ccccn4)ccc3n2C)cc1` [Dabigatran Etexilate] as the compound, how does the Euclidean distance read?
A: 1.17

Q: With `CN1CCC(=C2c3ccccc3CCc3cccnc32)CC1` [Azatadine dimaleate] as the compound, how does the Euclidean distance read?
A: 0.544
